# Results taken from the supplement of paper PMC8371130.
# Structures can show the parent of a compound that is named as a salt.
# System: HL-1
# Assay: relative cell viability (CellTiter-Glo) vs DMSO control (% of DMSO control); higher = more viable cells
# Summary of the method: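 In 384-well plates, 1000 HL-1 mouse atrial cardiomyocytes per well were plated with compounds at 40, 200, 1000 or 5000 nM in 0.01% DMSO. Hypoxia at 1% O2 for 48 h began one day later and was followed by 24 h of reoxygenation, with parallel plates held in normoxia. CellTiter-Glo luminescence gave cell viability relative to vehicle-treated control cells.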
# [1] = oxygen condition: hypoxia 48 h (1% O2) + reoxygenation 24 h, 40 nM
# [2] = oxygen condition: hypoxia 48 h (1% O2) + reoxygenation 24 h, 200 nM
# [3] = oxygen condition: hypoxia 48 h (1% O2) + reoxygenation 24 h, 1000 nM
# [4] = oxygen condition: hypoxia 48 h (1% O2) + reoxygenation 24 h, 5000 nM
# [5] = oxygen condition: normoxia 72 h, 40 nM
# [6] = oxygen condition: normoxia 72 h, 200 nM
# [7] = oxygen condition: normoxia 72 h, 1000 nM
# [8] = oxygen condition: normoxia 72 h, 5000 nM
SMILES,relative cell viability [1],relative cell viability [2],relative cell viability [3],relative cell viability [4],relative cell viability [5],relative cell viability [6],relative cell viability [7],relative cell viability [8]
CC(=O)NS(=O)(=O)c1ccc(N)cc1 [sulfacetamide sodium],97.5,98.4,106,104,102,107,107,108
Cc1cccc(CN2CCN(C(c3ccccc3)c3ccc(Cl)cc3)CC2)c1 (stereo unspecified) [Meclizine 2HCl],101,108,98.5,107,101,109,111,103
CN1C(CCl)Nc2cc(Cl)c(S(N)(=O)=O)cc2S1(=O)=O (stereo unspecified) [Methyclothiazide],106,98.5,105,110,108,106,109,115
C[C@]12C=CC(=O)N[C@@H]1CC[C@@H]1[C@@H]2CC[C@]2(C)[C@@H](C(=O)Nc3cc(C(F)(F)F)ccc3C(F)(F)F)CC[C@@H]12 [Dutasteride],104,106,109,108,105,106,113,99.6
CN(Cc1ccc(C(C)(C)C)cc1)Cc1cccc2ccccc12 [Butenafine HCl],98.1,104,106,109,104,100,106,110
CSc1ccc2c(c1)N(CCC1CCCCN1C)c1ccccc1S2 (stereo unspecified) [Thioridazine HCl],101,108,101,107,98.9,101,98.7,108
NS(=O)(=O)c1cc(C(=O)O)c(NCc2ccco2)cc1Cl [Furosemide],116,105,108,112,106,101,111,106
Nc1cccc2c1CN(C1CCC(=O)NC1=O)C2=O (stereo unspecified) [Lenalidomide],108,110,109,111,113,117,117,114
O=C(NC[C@H]1CN(c2ccc(N3CCOCC3=O)cc2)C(=O)O1)c1ccc(Cl)s1 [Rivaroxaban],91.5,106,99.8,112,99,90.8,103,92.1
CC[C@H](C)[C@H](N)C1=N[C@H](C(=O)N[C@@H](CC(C)C)C(=O)N[C@H](CCC(=O)[O-])C(=O)N[C@H](C(=O)N[C@H]2CCCCNC(=O)[C@H](CC(N)=O)NC(=O)[C@@H](CC(=O)[O-])NC(=O)[C@H](Cc3cnc[nH]3)NC(=O)[C@@H](Cc3ccccc3)NC(=O)[C@H]([C@@H](C)CC)NC(=O)[C@@H](CCCN)NC2=O)[C@@H](C)CC)CS1.[Zn+2] [Bacitracin zinc],95.4,107,109,123,105,107,109,117
CCCSc1nc(N[C@@H]2C[C@H]2c2ccc(F)c(F)c2)c2nnn([C@@H]3C[C@H](OCCO)[C@@H](O)[C@H]3O)c2n1 [Ticagrelor],109,115,108,123,108,108,113,111
O=C(O)CCCN1CCC(O[C@@H](c2ccc(Cl)cc2)c2ccccn2)CC1 [Bepotastine Besilate],112,108,111,120,113,115,115,131
CC[C@H]1OC(=O)[C@H](C)[C@@H](O[C@H]2C[C@@](C)(OC)[C@@H](O)[C@H](C)O2)[C@H](C)[C@@H](O[C@@H]2O[C@H](C)C[C@H](N(C)C)[C@H]2O)[C@](C)(O)C[C@@H](C)CN(C)[C@H](C)[C@@H](O)[C@]1(C)O [Azithromycin],109,103,99.3,59.1,105,96.2,102,41.1
Cc1nc2c([nH]1)-c1ccccc1N(C(=O)c1ccc(NC(=O)c3ccccc3-c3ccccc3)cc1)CC2 [Conivaptan HCl],100,98.8,46.4,47.7,98,84.2,89.2,36.5
COc1ccccc1N1CCN(CC(O)COc2cccc3ccccc23)CC1 (stereo unspecified) [Naftopidil],103,101,104,101,102,100,102,103
COc1cc(OC)c(C(=O)CCCN2CCCC2)c(OC)c1 [Buflomedil HCl],101,99.7,100,114,108,103,105,114
CCC(C)n1ncn(-c2ccc(N3CCN(c4ccc(OCC5COC(Cn6cncn6)(c6ccc(Cl)cc6Cl)O5)cc4)CC3)cc2)c1=O (stereo unspecified) [Itraconazole],99.1,101,100,108,103,106,101,107
CS(=O)(=O)c1ccc(C2=C(c3ccccc3)C(=O)OC2)cc1 [Rofecoxib],104,97.5,103,107,105,94.4,107,109
CC(C)(C)NC(=O)[C@H]1CC[C@H]2[C@@H]3CC[C@H]4NC(=O)C=C[C@]4(C)[C@H]3CC[C@]12C [Finasteride],100,106,106,117,115,110,111,113
O=P(O)(O)C(Cl)(Cl)P(=O)(O)O [Clodronate Disodium],114,114,114,115,117,111,113,113
C=CC(=O)N1CCC[C@@H](n2nc(-c3ccc(Oc4ccccc4)cc3)c3c(N)ncnc32)C1,98.9,96.6,101,102,101,90.2,90.5,102

SMILES,relative cell viability [1],relative cell viability [2],relative cell viability [3],relative cell viability [4],relative cell viability [5],relative cell viability [6],relative cell viability [7],relative cell viability [8]
CCCCOc1ccc(CC(=O)NO)cc1 [Bufexamac],109,100,111,117,105,107,107,110
CN(C)CCN(Cc1ccccc1)c1ccccn1 [Tripelennamine HCl],97.8,87.6,88,103,93,91.8,94.1,105
CCN(CC)CC#CCOC(=O)C(O)(c1ccccc1)C1CCCCC1 (stereo unspecified) [Oxybutynin],97.2,99.9,101,102,109,103,104,101
CCCC(CCC)C(=O)O [Valproic acid sodium salt],106,117,113,111,104,111,123,111
CCN1CCC[C@H]1CNC(=O)c1cc(S(N)(=O)=O)ccc1OC [Levosulpiride],98,107,105,116,107,108,108,116
Nc1nc(F)nc2c1ncn2[C@@H]1O[C@H](CO)[C@@H](O)[C@@H]1O [Fludarabine],104,101,107,109,101,107,104,83.7
Cc1ccc(NC(=O)c2ccc(CN3CCN(C)CC3)cc2)cc1Nc1nccc(-c2cccnc2)n1 [Imatinib],101,101,110,107,105,100,98.6,111
O=c1oc2c(O)c(O)cc3c(=O)oc4c(O)c(O)cc1c4c23 [Ellagic acid],113,104,114,124,101,113,118,119
NC[C@H]1CC[C@H](C(=O)O)CC1 [Tranexamic acid],99.9,102,100,104,101,104,102,112
N=C(N)NC(=N)NCCc1ccccc1 [Phenformin hydrochloride],101,95.3,99.6,74.1,101,103,104,71.8
COc1cc2ncnc(Nc3ccc(F)c(Cl)c3)c2cc1OCCCN1CCOCC1 [Gefitinib],106,114,122,100,101,112,99.4,100
OCCN1C[C@H](O)[C@@H](O)[C@H](O)[C@H]1CO [Miglitol],104,104,119,108,101,102,106,117
CCOc1ccccc1OC(c1ccccc1)C1CNCCO1 (stereo unspecified) [Reboxetine mesylate],105,102,105,122,115,99.7,108,119
Cc1[nH]c(=O)c(C#N)cc1-c1ccncc1 [Milrinone],102,106,105,111,99.8,108,99.1,113
Cc1ncc(CO)c(CO)c1O [Pyridoxine hydrochloride],102,101,103,109,99.7,100,103,114
COc1cc2c(cc1OC)C(=O)C(CC1CCN(Cc3ccccc3)CC1)C2 (stereo unspecified) [Donepezil HCl],106,106,110,106,95.9,102,103,107
O=P(O)(O)C(O)(Cc1cccnc1)P(=O)(O)O [Risedronate sodium],103,112,107,122,111,107,121,116
CC(=O)O[C@H]1CC[C@@]2(C)C(=CC[C@@H]3[C@@H]2CC[C@]2(C)C(c4cccnc4)=CC[C@@H]32)C1 [Abiraterone Acetate],104,103,101,117,97.2,99.2,102,115
CC(C)(Sc1cc(C(C)(C)C)c(O)c(C(C)(C)C)c1)Sc1cc(C(C)(C)C)c(O)c(C(C)(C)C)c1 [Probucol],108,105,104,110,106,103,105,112
C[C@@H](O)[C@H]1C(=O)N2C(C(=O)OCOC(=O)C(C)(C)C)=C(SC3CN(C4=NCCS4)C3)[C@H](C)[C@H]12 [Tebipenem pivoxil],98.3,102,99.2,91.2,96.9,92.7,101,93.4
CC(C)(Oc1ccc(Cl)cc1)C(=O)O [Clofibric acid],106,105,108,115,104,106,104,109
